# Laboratory results reported in paper PMC7862700, “An all-to-all approach to the identification of sequence-specific readers for epigenetic DNA modifications on cytosine”.
# Legend:
# Test in all cases: DAPPL (digital affinity profiling via proximity ligation, sequencing); 10 mM Tris-HCl pH 7.5, 50 mM NaCl, 1 mM DTT, 4% glycerol, room temperature, 30 min; GST-TFs on glutathione beads, 16-mer random dsDNA library, 0.1% formaldehyde crosslink after washing; high values mean tight binding
# [1] = target: T1, FEV (Homo sapiens, UniProt Q99581 1-238); conditions: protein: recombinant; tags: N-terminal GST; dsDNA, one strand shown
# T1 sequence: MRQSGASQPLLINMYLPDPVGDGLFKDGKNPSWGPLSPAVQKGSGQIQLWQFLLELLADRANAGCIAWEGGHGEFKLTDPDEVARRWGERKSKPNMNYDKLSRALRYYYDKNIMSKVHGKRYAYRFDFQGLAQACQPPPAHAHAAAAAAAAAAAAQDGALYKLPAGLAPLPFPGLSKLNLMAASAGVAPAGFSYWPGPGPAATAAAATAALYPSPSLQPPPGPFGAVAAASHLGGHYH
# Outline: (§1)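 Pools of DNA-barcoded human transcription factors, expressed in yeast as GST fusions on glutathione beads and combined with a tag-only sample, were incubated with 200 nmole of a 16-mer random double-stranded DNA library. Incubation took 30 min at room temperature in Tris/NaCl/DTT/glycerol buffer and was followed by washing, 0.1% formaldehyde crosslinking, proximity ligation (BsaI/T4 ligase, 1 h, 37 °C), PCR amplification and sequencing on an Illumina NextSeq500. Binding signal is the ratio of a hexamer's read frequency for a factor to its frequency for the tag-only sample.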
# [2] = target: ETV5 (Homo sapiens, UniProt P41161 1-510); conditions: protein: recombinant; tags: N-terminal GST; dsDNA, one strand shown
# Sequence of ETV5 (P41161 whole entry): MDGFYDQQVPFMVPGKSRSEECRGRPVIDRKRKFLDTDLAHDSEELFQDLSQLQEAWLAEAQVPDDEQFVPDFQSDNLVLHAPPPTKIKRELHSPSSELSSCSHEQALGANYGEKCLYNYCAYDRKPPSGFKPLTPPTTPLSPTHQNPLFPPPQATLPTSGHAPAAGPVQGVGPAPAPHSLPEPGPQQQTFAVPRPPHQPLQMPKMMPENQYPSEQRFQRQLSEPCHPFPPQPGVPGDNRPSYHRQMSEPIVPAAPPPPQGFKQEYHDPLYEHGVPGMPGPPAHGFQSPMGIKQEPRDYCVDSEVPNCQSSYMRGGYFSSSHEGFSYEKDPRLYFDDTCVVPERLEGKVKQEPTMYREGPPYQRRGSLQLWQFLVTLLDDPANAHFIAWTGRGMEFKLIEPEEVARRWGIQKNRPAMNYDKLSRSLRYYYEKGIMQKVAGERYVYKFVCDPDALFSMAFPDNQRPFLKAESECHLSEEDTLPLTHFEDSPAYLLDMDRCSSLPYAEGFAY
# Outline: as §1
# [3] = target: HSF1 (Homo sapiens, UniProt Q00613 1-529); conditions: protein: recombinant; tags: N-terminal GST; chain copies: 3; dsDNA, one strand shown
# Sequence of HSF1 (Q00613 whole entry): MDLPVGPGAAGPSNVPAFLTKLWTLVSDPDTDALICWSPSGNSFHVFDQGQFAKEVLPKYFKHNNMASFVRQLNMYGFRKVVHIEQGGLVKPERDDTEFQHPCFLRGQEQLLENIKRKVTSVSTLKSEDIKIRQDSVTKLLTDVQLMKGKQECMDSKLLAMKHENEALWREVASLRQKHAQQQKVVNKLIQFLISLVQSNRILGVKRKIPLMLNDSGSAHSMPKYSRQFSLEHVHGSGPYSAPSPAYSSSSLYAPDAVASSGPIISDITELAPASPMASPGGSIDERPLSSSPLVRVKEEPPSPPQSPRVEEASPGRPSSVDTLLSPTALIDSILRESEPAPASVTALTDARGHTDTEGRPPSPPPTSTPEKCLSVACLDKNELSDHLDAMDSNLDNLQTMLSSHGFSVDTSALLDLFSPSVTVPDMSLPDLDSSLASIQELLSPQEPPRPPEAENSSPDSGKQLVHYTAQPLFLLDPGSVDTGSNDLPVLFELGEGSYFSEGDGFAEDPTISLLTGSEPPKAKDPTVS
# Outline: as §1
# [4] = target: T2, SPIC (Homo sapiens, UniProt Q8N5J4 1-248); conditions: protein: recombinant; tags: N-terminal GST; dsDNA, one strand shown
# T2 sequence: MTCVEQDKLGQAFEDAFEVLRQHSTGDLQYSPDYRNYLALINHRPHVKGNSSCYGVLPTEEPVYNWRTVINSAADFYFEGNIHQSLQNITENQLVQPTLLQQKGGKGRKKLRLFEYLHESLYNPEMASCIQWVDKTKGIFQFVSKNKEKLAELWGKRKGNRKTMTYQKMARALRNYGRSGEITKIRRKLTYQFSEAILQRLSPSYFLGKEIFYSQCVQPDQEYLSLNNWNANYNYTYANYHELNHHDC
# Outline: as §1
# [5] = target: ELF4 (Homo sapiens, UniProt Q99607 1-663); conditions: protein: recombinant; tags: N-terminal GST; dsDNA, one strand shown
# Sequence of ELF4 (Q99607 whole entry): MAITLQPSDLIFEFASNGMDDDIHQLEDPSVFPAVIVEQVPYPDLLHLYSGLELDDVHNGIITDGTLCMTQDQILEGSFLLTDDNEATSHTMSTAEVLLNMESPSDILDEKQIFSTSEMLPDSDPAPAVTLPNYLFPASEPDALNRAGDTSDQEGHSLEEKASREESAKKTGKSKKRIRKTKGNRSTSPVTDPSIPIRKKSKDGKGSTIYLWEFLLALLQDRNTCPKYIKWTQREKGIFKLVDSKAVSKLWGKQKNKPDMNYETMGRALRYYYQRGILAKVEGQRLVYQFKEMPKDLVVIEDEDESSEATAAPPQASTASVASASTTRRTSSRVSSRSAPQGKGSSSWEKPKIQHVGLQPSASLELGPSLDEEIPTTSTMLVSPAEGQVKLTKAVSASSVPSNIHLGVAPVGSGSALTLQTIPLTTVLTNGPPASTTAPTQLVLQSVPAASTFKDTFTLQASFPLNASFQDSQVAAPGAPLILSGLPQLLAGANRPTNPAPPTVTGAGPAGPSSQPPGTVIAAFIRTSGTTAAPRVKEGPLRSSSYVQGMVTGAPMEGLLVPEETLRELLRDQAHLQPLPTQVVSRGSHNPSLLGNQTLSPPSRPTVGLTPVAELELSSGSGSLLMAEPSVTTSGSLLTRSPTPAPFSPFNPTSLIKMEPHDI
# Outline: as §1
# [6] = target: T3, ELK4 (Homo sapiens, UniProt P28324-2 1-405); conditions: protein: recombinant; tags: N-terminal GST; dsDNA, one strand shown
# T3 sequence: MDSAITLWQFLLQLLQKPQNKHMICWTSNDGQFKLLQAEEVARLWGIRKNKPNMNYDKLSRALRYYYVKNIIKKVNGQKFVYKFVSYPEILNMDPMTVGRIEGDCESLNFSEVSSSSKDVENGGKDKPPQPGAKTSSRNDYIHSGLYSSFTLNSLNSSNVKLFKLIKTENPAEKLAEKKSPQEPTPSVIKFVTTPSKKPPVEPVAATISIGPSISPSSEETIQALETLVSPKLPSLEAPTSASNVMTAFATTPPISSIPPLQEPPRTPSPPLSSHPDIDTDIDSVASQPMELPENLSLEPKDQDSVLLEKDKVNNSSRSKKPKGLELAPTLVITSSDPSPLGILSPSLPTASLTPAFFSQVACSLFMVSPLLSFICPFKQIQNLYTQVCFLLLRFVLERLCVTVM
# Outline: as §1
# [7] = target: T4, ETV2 (Homo sapiens, UniProt O00321 1-342); conditions: protein: recombinant; tags: N-terminal GST; dsDNA, one strand shown
# T4 sequence: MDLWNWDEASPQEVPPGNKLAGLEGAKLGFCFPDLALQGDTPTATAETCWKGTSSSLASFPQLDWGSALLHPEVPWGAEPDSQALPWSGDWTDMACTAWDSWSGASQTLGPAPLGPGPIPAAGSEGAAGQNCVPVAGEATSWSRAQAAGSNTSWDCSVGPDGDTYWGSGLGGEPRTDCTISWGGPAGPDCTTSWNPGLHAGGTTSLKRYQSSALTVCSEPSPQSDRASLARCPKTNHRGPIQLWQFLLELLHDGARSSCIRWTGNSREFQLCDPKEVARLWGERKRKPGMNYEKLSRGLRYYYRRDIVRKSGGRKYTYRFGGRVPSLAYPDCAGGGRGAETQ
# Outline: as §1
# [8] = target: T5, ELF3 (Homo sapiens, UniProt P78545 1-371); conditions: protein: recombinant; tags: N-terminal GST; dsDNA, one strand shown
# T5 sequence: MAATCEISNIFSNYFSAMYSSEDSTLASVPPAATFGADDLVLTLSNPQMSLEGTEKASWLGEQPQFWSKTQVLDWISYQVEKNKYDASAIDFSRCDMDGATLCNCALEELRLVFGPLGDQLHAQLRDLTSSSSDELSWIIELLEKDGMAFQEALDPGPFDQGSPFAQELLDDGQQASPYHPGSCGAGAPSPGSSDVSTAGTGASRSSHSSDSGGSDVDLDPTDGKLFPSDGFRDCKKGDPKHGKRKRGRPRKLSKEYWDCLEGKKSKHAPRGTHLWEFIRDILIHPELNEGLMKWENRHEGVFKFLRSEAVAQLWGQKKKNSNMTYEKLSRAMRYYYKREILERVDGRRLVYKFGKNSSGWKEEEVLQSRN
# Outline: as §1
# [9] = target: CRX (Homo sapiens, UniProt O43186 1-299); conditions: protein: recombinant; tags: N-terminal GST; dsDNA, one strand shown
# Sequence of CRX (O43186 whole entry): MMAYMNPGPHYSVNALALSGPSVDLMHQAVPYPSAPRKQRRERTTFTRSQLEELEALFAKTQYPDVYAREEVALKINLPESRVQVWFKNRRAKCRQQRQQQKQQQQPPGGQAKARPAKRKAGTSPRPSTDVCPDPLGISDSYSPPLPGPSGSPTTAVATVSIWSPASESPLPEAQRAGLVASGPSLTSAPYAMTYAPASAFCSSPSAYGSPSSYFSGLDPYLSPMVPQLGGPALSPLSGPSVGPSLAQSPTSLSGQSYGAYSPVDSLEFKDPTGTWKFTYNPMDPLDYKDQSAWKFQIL
# Outline: as §1
# [10] = target: ETV1 (Homo sapiens, UniProt P50549 1-477); conditions: protein: recombinant; tags: N-terminal GST; dsDNA, one strand shown
# Sequence of ETV1 (P50549 whole entry): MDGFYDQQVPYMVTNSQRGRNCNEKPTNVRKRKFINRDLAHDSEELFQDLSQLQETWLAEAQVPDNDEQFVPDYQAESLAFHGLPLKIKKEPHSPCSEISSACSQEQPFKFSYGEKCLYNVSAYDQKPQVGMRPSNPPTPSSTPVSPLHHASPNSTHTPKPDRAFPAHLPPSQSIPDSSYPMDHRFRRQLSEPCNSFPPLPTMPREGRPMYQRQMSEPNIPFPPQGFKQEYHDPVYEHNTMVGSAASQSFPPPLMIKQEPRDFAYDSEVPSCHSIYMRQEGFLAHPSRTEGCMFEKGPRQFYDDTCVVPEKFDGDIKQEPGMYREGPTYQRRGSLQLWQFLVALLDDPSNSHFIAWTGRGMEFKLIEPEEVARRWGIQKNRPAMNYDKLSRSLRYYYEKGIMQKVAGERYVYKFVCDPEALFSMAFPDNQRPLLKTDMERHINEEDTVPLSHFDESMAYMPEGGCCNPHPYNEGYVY
# Outline: as §1
# [11] = target: T6, ERF (Homo sapiens, UniProt P50548 1-548); conditions: protein: recombinant; tags: N-terminal GST; dsDNA, one strand shown
# T6 sequence: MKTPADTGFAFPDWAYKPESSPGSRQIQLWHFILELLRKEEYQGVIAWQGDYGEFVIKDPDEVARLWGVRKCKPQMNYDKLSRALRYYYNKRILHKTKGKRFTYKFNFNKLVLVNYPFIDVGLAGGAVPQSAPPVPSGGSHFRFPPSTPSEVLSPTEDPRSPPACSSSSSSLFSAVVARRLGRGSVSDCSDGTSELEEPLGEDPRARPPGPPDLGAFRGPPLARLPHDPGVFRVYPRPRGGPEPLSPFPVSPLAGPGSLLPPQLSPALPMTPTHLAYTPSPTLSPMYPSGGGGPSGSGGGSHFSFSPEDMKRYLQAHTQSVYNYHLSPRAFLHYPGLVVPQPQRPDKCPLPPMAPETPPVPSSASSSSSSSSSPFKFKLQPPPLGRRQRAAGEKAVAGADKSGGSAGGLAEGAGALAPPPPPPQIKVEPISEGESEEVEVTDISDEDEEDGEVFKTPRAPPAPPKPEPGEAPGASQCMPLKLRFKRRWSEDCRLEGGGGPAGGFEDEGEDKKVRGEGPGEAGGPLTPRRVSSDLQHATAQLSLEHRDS
# Outline: as §1
# [12] = target: T7, ETV3L (Homo sapiens, UniProt Q6ZN32 1-361); conditions: protein: recombinant; tags: N-terminal GST; dsDNA, one strand shown
# T7 sequence: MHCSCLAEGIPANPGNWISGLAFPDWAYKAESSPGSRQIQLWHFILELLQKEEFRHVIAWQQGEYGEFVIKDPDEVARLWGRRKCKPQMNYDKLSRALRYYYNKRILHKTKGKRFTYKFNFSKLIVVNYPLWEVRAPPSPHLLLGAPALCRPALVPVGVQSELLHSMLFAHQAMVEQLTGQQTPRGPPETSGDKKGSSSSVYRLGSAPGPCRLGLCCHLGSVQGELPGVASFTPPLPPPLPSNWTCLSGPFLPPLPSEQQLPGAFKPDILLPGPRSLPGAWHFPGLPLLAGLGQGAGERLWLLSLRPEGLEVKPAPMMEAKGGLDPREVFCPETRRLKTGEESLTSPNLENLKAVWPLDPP
# Outline: as §1
# [13] = target: T8, ETS2 (Homo sapiens, UniProt P15036 1-469); conditions: protein: recombinant; tags: N-terminal GST; dsDNA, one strand shown
# T8 sequence: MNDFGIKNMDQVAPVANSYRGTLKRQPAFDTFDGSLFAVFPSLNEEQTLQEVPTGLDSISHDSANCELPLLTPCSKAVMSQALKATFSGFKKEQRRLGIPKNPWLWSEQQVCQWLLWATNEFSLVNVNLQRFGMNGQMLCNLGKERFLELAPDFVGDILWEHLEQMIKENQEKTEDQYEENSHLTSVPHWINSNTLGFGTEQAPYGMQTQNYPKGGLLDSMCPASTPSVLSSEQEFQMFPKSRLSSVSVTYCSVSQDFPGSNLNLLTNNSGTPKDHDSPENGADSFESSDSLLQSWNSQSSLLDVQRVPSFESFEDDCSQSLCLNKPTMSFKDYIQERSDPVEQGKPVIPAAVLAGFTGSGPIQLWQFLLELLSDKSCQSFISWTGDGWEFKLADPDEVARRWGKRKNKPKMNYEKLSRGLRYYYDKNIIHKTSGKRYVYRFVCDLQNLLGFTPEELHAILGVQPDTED
# Outline: as §1
# [14] = target: T9, SPDEF (Homo sapiens, UniProt O95238 1-335); conditions: protein: recombinant; tags: N-terminal GST; dsDNA, one strand shown
# T9 sequence: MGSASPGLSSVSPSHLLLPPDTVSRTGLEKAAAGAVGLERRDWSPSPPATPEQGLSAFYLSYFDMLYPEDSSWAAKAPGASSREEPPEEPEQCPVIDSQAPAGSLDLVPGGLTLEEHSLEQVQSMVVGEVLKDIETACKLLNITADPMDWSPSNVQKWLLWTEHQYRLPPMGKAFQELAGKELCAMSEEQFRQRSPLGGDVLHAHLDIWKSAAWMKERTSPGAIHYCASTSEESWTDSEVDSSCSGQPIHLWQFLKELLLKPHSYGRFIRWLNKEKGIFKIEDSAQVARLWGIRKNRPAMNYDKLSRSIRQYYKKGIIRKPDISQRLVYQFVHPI
# Outline: as §1
# [15] = target: T10, ETV7 (Homo sapiens, UniProt Q9Y603 1-341); conditions: protein: recombinant; tags: N-terminal GST; dsDNA, one strand shown
# T10 sequence: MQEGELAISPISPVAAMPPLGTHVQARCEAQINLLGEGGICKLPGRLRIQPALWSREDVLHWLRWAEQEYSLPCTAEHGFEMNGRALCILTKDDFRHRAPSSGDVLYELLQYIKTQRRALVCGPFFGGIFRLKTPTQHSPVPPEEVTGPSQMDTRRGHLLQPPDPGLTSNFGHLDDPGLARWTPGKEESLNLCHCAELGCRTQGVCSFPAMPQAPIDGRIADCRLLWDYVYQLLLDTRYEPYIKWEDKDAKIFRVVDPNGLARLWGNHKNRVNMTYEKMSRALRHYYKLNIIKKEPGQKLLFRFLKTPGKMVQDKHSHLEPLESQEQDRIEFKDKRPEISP
# Outline: as §1
# [16] = target: T11, ELF5 (Homo sapiens, UniProt Q9UKW6-2 1-255); conditions: protein: recombinant; tags: N-terminal GST; dsDNA, one strand shown
# T11 sequence: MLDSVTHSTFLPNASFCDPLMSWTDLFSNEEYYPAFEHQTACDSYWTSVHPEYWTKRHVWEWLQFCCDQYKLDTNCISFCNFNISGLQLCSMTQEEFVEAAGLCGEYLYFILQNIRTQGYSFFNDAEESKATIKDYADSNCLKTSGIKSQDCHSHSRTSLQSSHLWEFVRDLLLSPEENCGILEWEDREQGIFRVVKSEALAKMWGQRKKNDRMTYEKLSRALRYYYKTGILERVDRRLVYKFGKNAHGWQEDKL
# Outline: as §1
# [17] = target: T12, ETV3 (Homo sapiens, UniProt P41162-2 1-143); conditions: protein: recombinant; tags: N-terminal GST; dsDNA, one strand shown
# T12 sequence: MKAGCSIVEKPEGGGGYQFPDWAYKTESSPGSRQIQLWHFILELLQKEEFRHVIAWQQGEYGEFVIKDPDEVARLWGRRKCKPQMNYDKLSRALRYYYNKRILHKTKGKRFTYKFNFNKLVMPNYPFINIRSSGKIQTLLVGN
# Outline: as §1
# [18] = target: ETV6 (Homo sapiens, UniProt P41212 1-452); conditions: protein: recombinant; tags: N-terminal GST; dsDNA, one strand shown
# Sequence of ETV6 (P41212 whole entry): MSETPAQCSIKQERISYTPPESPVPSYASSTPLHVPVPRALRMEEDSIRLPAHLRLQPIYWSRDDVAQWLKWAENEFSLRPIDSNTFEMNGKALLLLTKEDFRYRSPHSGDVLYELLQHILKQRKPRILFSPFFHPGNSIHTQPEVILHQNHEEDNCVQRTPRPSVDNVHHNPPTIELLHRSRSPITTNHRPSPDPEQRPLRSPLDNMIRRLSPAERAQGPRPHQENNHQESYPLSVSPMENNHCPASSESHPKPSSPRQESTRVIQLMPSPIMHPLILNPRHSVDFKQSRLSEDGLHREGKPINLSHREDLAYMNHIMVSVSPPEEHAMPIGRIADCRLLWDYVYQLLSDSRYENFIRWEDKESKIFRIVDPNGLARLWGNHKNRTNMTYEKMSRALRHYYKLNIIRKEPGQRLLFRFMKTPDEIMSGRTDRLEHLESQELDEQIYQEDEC
# Outline: as §1
sequence,measurement,setting,value
AAACTT,binding signal,[1],"1.3 fold enrichment (6-mer frequency, TF over GST control)"
same,binding signal,[2],"1.22 fold enrichment (6-mer frequency, TF over GST control)"
same,binding signal,[3],"1.37 fold enrichment (6-mer frequency, TF over GST control)"
same,binding signal,[4],"1.36 fold enrichment (6-mer frequency, TF over GST control)"
same,binding signal,[5],"1.26 fold enrichment (6-mer frequency, TF over GST control)"
same,binding signal,[6],"1.23 fold enrichment (6-mer frequency, TF over GST control)"
same,binding signal,[7],"1.28 fold enrichment (6-mer frequency, TF over GST control)"
same,binding signal,[8],"1.13 fold enrichment (6-mer frequency, TF over GST control)"
same,binding signal,[9],"1.21 fold enrichment (6-mer frequency, TF over GST control)"
same,binding signal,[10],"1.27 fold enrichment (6-mer frequency, TF over GST control)"
same,binding signal,[11],"1.36 fold enrichment (6-mer frequency, TF over GST control)"
same,binding signal,[12],"1.24 fold enrichment (6-mer frequency, TF over GST control)"
same,binding signal,[13],"1.32 fold enrichment (6-mer frequency, TF over GST control)"
same,binding signal,[14],"1.1 fold enrichment (6-mer frequency, TF over GST control)"
same,binding signal,[15],"1.22 fold enrichment (6-mer frequency, TF over GST control)"
same,binding signal,[16],"1.43 fold enrichment (6-mer frequency, TF over GST control)"
same,binding signal,[17],"1.34 fold enrichment (6-mer frequency, TF over GST control)"
same,binding signal,[18],"1.29 fold enrichment (6-mer frequency, TF over GST control)"
